Measured potencies and affinities stand elsewhere.
target: Protein S100-A4 (Homo sapiens) (UniProt P26447); assay: human S100A4 peptide interaction inhibition curves – biochemical, fluorescence polarization, cherry-picked hits, dose response (AID 687001); conditions: FP, S100A4/TAMRA-myosin IIA peptide binding; series mostly up to 11 µM; activity change, negative = inhibition: at the top concentration;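 further: 0% = DMSO neutral control wells and -100% = TFP positive control wells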
Sequence (P26447 whole entry, looked up): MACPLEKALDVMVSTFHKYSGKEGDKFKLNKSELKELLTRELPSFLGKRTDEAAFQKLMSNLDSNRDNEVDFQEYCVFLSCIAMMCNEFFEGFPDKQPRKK

Activity change, negative = inhibition, inactive:
Cn1cnc(S(=O)(=O)N2C[C@H](O)COC[C@@H]3O[C@H](CC(=O)NC4CCCC4)CC[C@H]32)c1 1.12%
O=C(C[C@H]1CC[C@H]2NC[C@H](O)COC[C@@H]2O1)NCCN1CCCCC1 0.797%
Cc1ccc(C(=O)Nc2ccc(N3CCOCC3)cc2)cc1 -0.762%
Cc1ccc(C(=O)N2CCN(c3ccc([N+](=O)[O-])c(N4CCOCC4)c3)CC2)cc1 -1.61%
CN1c2ccc(-c3ccccc3)cc2[C@@H]2[C@@H](CCN2C(=O)c2cccc(F)c2)[C@@H]1CO 3.83% [at 10 µM]
CC(C)CN1CCC(=O)N([C@H](COc2ccccc2)c2ccccc2)CC1 1.29%
COc1ccc(C(=O)O)cc1S(=O)(=O)Nc1ccccc1-c1ccccc1 6.38%
C[C@@H]1CN([C@H](C)CO)C(=O)c2cc(-c3ccc(F)cc3)cnc2O[C@H]1CN(C)Cc1cncnc1 10.5%
C[C@H]1CN([C@@H](C)CO)C(=O)c2cc(-c3cccc(C#N)c3)cnc2O[C@@H]1CN(C)Cc1cccnc1 2.31%
CCCNC(=O)N[C@H]1C=C[C@@H](CC(=O)N2CCN(C)CC2)O[C@@H]1CO 4.04%
COC(=O)[C@@H]1[C@@H](CO)[C@@H]2Cn3c(cccc3=O)[C@@H]2N1CC1CCOCC1 0.65%
CO[C@@H]1CN(C)C(=O)c2ccc(NC(C)=O)cc2OC[C@H](C)N(Cc2cc(F)ccc2F)C[C@@H]1C -0.038%
CC(C)C(=O)Nc1ccc2c(c1)C(=O)N(C)[C@H]1CC[C@H](CC(=O)Nc3cccc(F)c3)O[C@@H]1CO2 -3.5%
COc1cc(O)c(C(=O)O)c(CCc2ccccc2)c1 1.56%
COCC(=O)N1[C@H](CO)[C@@H](c2ccccc2)C12CN(C(=O)Cc1ccccn1)C2 8.22%
CCc1cccc(C)c1NC(=O)COC(=O)C1CC(=O)N(CCc2ccc(OC)c(OC)c2)C1 (stereo not drawn) -4.85%
CSc1ccccc1OCc1cc(C(=O)NCCN2CCCc3ccccc32)no1 29.8%
CCOc1ccc(N2CC(C(=O)NNC(=O)c3ccc(Br)cc3)CC2=O)cc1 (stereo not drawn) 1.89%
NS(=O)(=O)c1ccc(NC(=O)COC(=O)CCCN2C(=O)c3cccc4cccc(c34)C2=O)cc1 26.3%
C[C@@H]1CCCCO[C@@H](CN(C)C(=O)Nc2cccc3ccccc23)[C@H](C)CN([C@@H](C)CO)C(=O)c2cc(NC(=O)C3CCCCC3)ccc2O1 17.6%
CC(=O)Nc1ccc(S(=O)(=O)c2ccc([N+](=O)[O-])cc2)cc1 -4.99%
C[C@@H]1CN([C@@H](C)CO)C(=O)c2cccc(NS(=O)(=O)c3ccc(F)cc3)c2O[C@H]1CN(C)C(=O)NC1CCCCC1 1.57%
O=C(NCCC1=CCCCC1)c1ccc(Cl)c(S(=O)(=O)N2CCCCC2)c1 -0.676%
S=c1[nH]nc(-c2cc(-c3ccsc3)n[nH]2)n1-c1ccccc1 6.13%
COc1ccc(NC(=O)CN(C)C(=O)C2CC(=O)N(c3ccc4c(c3)OCCO4)C2)cc1 (stereo not drawn) 4.61%
Cc1cc(Br)ccc1NC(=S)NC1CCCC1 0.376%
Cc1cc(Nc2cccc(F)c2)cc(=O)n1-c1cccc(F)c1 8.17%
Cc1c(C(=O)NCc2cccc([N+](=O)[O-])c2)sc(=O)n1Cc1cccc(F)c1 -1.1%
Cc1ccc(N(C)S(=O)(=O)c2ccc3[nH]cc(C(=O)NCCCN4CCOCC4)c(=O)c3c2)cc1C 3.19%
C[C@@H]1CN([C@H](C)CO)C(=O)c2cc(NC(=O)C3CC3)ccc2O[C@@H]1CN(C)C(=O)Nc1ccc2c(c1)OCO2 -3.23% [at 10 µM]
Cc1ccc(S(=O)(=O)NCCC(=O)NCc2ccccn2)cc1 2.35%
CCc1ccc(NC(=O)C(C)OC(=O)c2ccc(NS(=O)(=O)c3ccc(C)c([N+](=O)[O-])c3)cc2)cc1 (stereo not drawn) 15.1%
COc1ccc(-c2sc3ccccc3c2-c2ccc(OCCN(C)C)cc2)cc1 -0.806%
Cc1ccc(S(=O)(=O)NCC[C@@H]2CC[C@H](NC(=O)Nc3cccc(F)c3)[C@@H](CO)O2)cc1 0.251%
Cc1cccc2sc(NC(=O)C3CCN(C(=O)c4ccco4)CC3)nc12 -2.59%
Cn1cnc(CCNC(=O)C[C@H]2CC[C@H]3[C@@H](COC[C@@H](O)CN3C(=O)C3CC3)O2)c1 -2.99%
O=C(C1CCCC1)N1CCCCN2[C@H](CO)[C@@H](c3ccc(C#CC4(O)CCCC4)cc3)[C@H]2C1 2.41%
CCOCCCNC(=O)c1ccc2c(c1)N(CC)C(=O)c1ccccc1S2=O (stereo not drawn) -1.78%
